Measurements as given in PubChem BioAssay (NCI).
Compounds without any hit were thinned out: in the full panel of roughly 79,000, 15% have a hit. The source made the active and inactive calls. Rule as the data show it: active = growth inhibition above about 70%; inactive = the rest.

Experiments:
[1] = NCI Yeast Anticancer Drug Screen. Data for the rad52 strain (AID 147);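 also: 0% = growth of vehicle-treated control cultures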; conditions: S. cerevisiae rad52 mutant growth inhibition, active compounds read high
Outline: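 Compounds are applied to a genetically defined yeast strain lacking normal DNA damage repair, and inhibition of growth is expressed relative to cultures given vehicle only.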

[2] = NCI Yeast Anticancer Drug Screen. Data for the wt1 strain (AID 149);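 also: 0% = growth of vehicle-treated wt1 cultures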; conditions: S. cerevisiae wt1 strain (SPY 50644) growth inhibition, active compounds read high
Outline: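 Yeast wt1 strain exposed to compounds; growth inhibition measured relative to vehicle-treated controls.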

[3] = NCI Yeast Anticancer Drug Screen. Data for the rad50EPP+ strain (AID 151);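 also: 0% = growth of vehicle-treated control cultures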; conditions: S. cerevisiae rad50 mutant strain, active compounds read high
Outline: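 Compounds were applied to the rad50EPP+ yeast strain, which bears a defined DNA repair alteration, and growth inhibition was determined relative to vehicle-treated cultures.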

[4] = NCI Yeast Anticancer Drug Screen. Data for the rad50 strain (AID 155);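 also: 0% = growth of vehicle-only cultures of the same strain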; conditions: S. cerevisiae rad50 strain growth inhibition, active compounds read high
Outline: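 Yeast carrying a defined DNA repair defect were exposed to test compounds, and growth was compared with vehicle-treated controls to give percent inhibition.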

[5] = NCI Yeast Anticancer Drug Screen. Data for the mec2-1 strain (AID 157); conditions: S. cerevisiae mec2-1 strain, active compounds read high
Outline: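 Strain: mec2-1 (DNA repair/cell cycle alteration). Compound exposure, then growth measured; inhibition expressed relative to vehicle.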

[6] = NCI Yeast Anticancer Drug Screen. Data for the rad14 strain (AID 159);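 also: 0% = growth of vehicle-treated control cultures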; conditions: S. cerevisiae rad14 strain growth inhibition, active compounds read high
Outline: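 Yeast cells carrying a defined DNA-repair defect were exposed to compounds, and growth inhibition was calculated relative to vehicle-treated control cultures.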

[7] = NCI Yeast Anticancer Drug Screen. Data for the sgs1 mgt1 strain (AID 161);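 also: 0% = growth of cultures given vehicle only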; conditions: S. cerevisiae sgs1 mgt1 strain, active compounds read high
Outline: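 Test agents were incubated with a DNA-repair-mutant yeast strain. Growth was then read and compared against vehicle-treated controls.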

[8] = NCI Yeast Anticancer Drug Screen. Data for the CLN2oe strain (AID 163);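 also: 0% = growth of vehicle-only control cultures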; conditions: S. cerevisiae CLN2oe strain, active compounds read high
Outline: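 Growth of a genetically modified yeast strain is measured after compound exposure and compared with cultures given vehicle alone.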

[9] = NCI Yeast Anticancer Drug Screen. Data for the cln2 rad14 strain (AID 165);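 also: 0% = growth equal to vehicle treated cultures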; conditions: S. cerevisiae cln2 rad14 strain, active compounds read high
Outline: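 Compounds are applied to the cln2 rad14 yeast strain, and growth is then compared with that of vehicle-treated cultures to give inhibition.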

[10] = NCI Yeast Anticancer Drug Screen. Data for the bub3 strain (AID 167); conditions: S. cerevisiae bub3 mutant strain, active compounds read high
Outline: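 Compounds were applied to a genetically altered yeast strain carrying a cell-cycle control defect. Growth inhibition was scored against vehicle-treated controls.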

[11] = NCI Yeast Anticancer Drug Screen. Data for the wt2 strain (AID 169);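 also: 0% = growth of vehicle-treated yeast cultures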; conditions: S. cerevisiae wt2 strain growth inhibition, active compounds read high
Outline: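 This strain belongs to a panel of yeast strains with defined genetic alterations in DNA damage repair or cell cycle control. Compounds are applied, and growth inhibition is measured against vehicle-treated cultures.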

[12] = NCI Yeast Anticancer Drug Screen. Data for the mlh1 strain (AID 171);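 also: 0% = growth of vehicle-treated control cultures of the same strain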; conditions: S. cerevisiae mlh1 strain growth inhibition, active compounds read high
Outline: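 Growth of the mutant yeast strain after compound exposure, expressed as inhibition relative to vehicle-only controls.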

[13] = NCI Yeast Anticancer Drug Screen. Data for the sgs1 strain (AID 173);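 also: 0% = growth of vehicle-only control cultures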; conditions: S. cerevisiae sgs1 mutant, active compounds read high
Outline: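 Growth of a yeast strain bearing a defined genetic alteration is measured after compound treatment. Inhibition is expressed relative to vehicle-only controls.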

[14] = NCI Yeast Anticancer Drug Screen. Data for the mlh1 rad18 strain (AID 175); conditions: S. cerevisiae mlh1 rad18 strain growth inhibition, active compounds read high
Outline: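 Read-out is yeast growth inhibition, calculated against vehicle-only controls. The compound was applied to a strain engineered with DNA damage repair alterations.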

[15] = NCI Yeast Anticancer Drug Screen. Data for the rad18 strain (AID 177); conditions: S. cerevisiae rad18 mutant growth inhibition, active compounds read high
Outline: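 Growth of the mutant yeast strain after compound exposure, normalised to vehicle-only cultures.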

[16] = at 5.0 µM (retest, dose inferred, filed as 0.5)
[17] = at 50.0 µM (retest, dose inferred, filed as 5.0)

Measured: growth inhibition

COc1ccc(C(NCCNC(c2ccc(OC)c(OC)c2)c2cc3c(cc2O)OCO3)c2cc3c(cc2O)OCO3)cc1OC (stereo not drawn)
inactive: [1]; at 1.2 µM -1% | [1]; at 3.7 µM -6% | [1]; at 11.0 µM 7% | [2]; at 1.2 µM 4% | [2]; at 3.7 µM -2% | [2]; at 11.0 µM 2% | [2]; at 33.0 µM 29% | [3]; at 1.2 µM -6% | [3]; at 3.7 µM -11% | [3]; at 11.0 µM 10% | [4]; at 1.2 µM 4% | [4]; at 3.7 µM -10% | [4]; [16] -12% | [4]; at 11.0 µM 19% | [4]; [17] 7% | [4]; at 50.0 µM 38.2% | [5]; at 1.2 µM -1% | [5]; at 3.7 µM 1% | [5]; [16] -11% | [5]; at 11.0 µM 9% | [5]; at 50.0 µM 27.9% | [6]; at 1.2 µM 1% | [6]; at 3.7 µM 5% | [6]; at 11.0 µM 27% | [7]; [16] 4% | [7]; [17] 48% | [8]; at 1.2 µM -6% | [8]; at 3.7 µM 1% | [8]; at 11.0 µM 7% | [8]; at 33.0 µM 18% | [9]; [16] -29% | [9]; [17] 23% | [9]; at 50.0 µM 41.2% | [10]; at 1.2 µM -1% | [10]; at 3.7 µM -6% | [10]; [16] -21% | [10]; at 11.0 µM 0% | [10]; at 33.0 µM 15% | [10]; [17] 28% | [10]; at 50.0 µM 54.8% | [11]; at 1.2 µM -1% | [11]; at 3.7 µM -2% | [11]; at 11.0 µM 7% | [11]; at 33.0 µM 50% | [12]; at 1.2 µM 2% | [12]; at 3.7 µM 1% | [12]; at 11.0 µM 12% | [13]; at 1.2 µM 2% | [13]; at 3.7 µM 0% | [13]; at 11.0 µM 4% | [13]; at 33.0 µM 63% | [14]; [16] -29% | [14]; [17] 34% | [14]; at 50.0 µM 46.6% | [15]; at 1.2 µM -4% | [15]; at 3.7 µM -4% | [15]; at 11.0 µM 8%
active: [1]; at 33.0 µM 89% | [1]; at 100.0 µM 99% | [2]; at 100.0 µM 99% | [3]; at 33.0 µM 87% | [3]; at 100.0 µM 97% | [4]; at 33.0 µM 74% | [4]; at 100.0 µM 99% | [5]; at 33.0 µM 78% | [5]; [17] 95% | [5]; at 100.0 µM 99% | [6]; at 33.0 µM 92% | [6]; at 100.0 µM 99% | [7]; at 50.0 µM 72.2% | [8]; at 100.0 µM 98% | [10]; at 100.0 µM 98% | [11]; at 100.0 µM 99% | [12]; at 33.0 µM 84% | [12]; at 100.0 µM 99% | [13]; at 100.0 µM 99% | [15]; at 33.0 µM 75% | [15]; at 100.0 µM 98%
